These results are taken from PubChem BioAssay.

“And” between values parts separate entries of the source, which are not always exact repeats. Equal values may be shown once. Records with an inconclusive call do not appear. The source made the active and inactive calls. Unless noted, cut-off not given; nearly all actives show AC50 up to about 26 µM.

A short description of assay [1]: growth inhibition of DIPG glioma cells, dose response, cell-based, SU-DIPG-XVII, MIPE5.0, CellTiter-Glo, qHTS (AID 1347060).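 Further: cells exposed to compound for 48 hours before viability readout.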 The settings on record: SU-DIPG-XVII viability, CellTiter-Glo ATP luminescence. Background: In ATP-based viability assays light output follows the ATP content of the culture.
Assay [2] is described as follows: growth inhibition of DIPG glioma cells, dose response, cell-based, SU-DIPG-XIII, MIPE4.0, CellTiter-Glo, qHTS (AID 1347061; cut-off not given, nearly all actives have AC50 up to about 37 µM;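 further: cells exposed to compound for 48 hours before readout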). The following applies: SU-DIPG-XIII viability, CellTiter-Glo ATP luminescence.
The nature of assay [3]: growth inhibition of DIPG glioma cells, dose response, cell-based, JHH-DIPG-1, MIPE4.0, CellTiter-Glo, qHTS (AID 1347062; cut-off not given, nearly all actives have AC50 up to about 27 µM;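 further: cells exposed to compound for two days before readout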). The following applies: JHH-DIPG-1 viability, CellTiter-Glo ATP luminescence.
A short description of assay [4]: growth inhibition of DIPG glioma cells, dose response, cell-based, SU-DIPG-IV, MIPE4.0, CellTiter-Glo, qHTS (AID 1347063; cut-off not given, nearly all actives have AC50 up to about 30 µM;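 further: compound exposure lasted 48 hours before the viability readout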). The following applies: SU-DIPG-IV viability, CellTiter-Glo ATP luminescence.
Assay [5] is described as follows: JHH-DIPG-1 glioma cell viability, MIPE5.0 library, CellTiter-Glo luminescence, qHTS (AID 1347067).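 Further: cells exposed to compound for 48 hours before readout.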 The settings on record: JHH-DIPG-1 glioma viability, CellTiter-Glo ATP luminescence.
Assay [6] is described as follows: SU-DIPG-XXV glioma cell viability, MIPE5.0 library, qHTS (AID 1347068; cut-off not given, nearly all actives have IC50 up to about 30 µM;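 on IC50: cells exposed to compound for 48 hours before viability readout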).
A short description of assay [7]: sensitizers of A549 cells to miR-34 induction, primary screen, imaging, A549 dox-inducible miR-34, nuclei and caspase counts (AID 1347080;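 active means compounds whose cell count with miR-34 switched on is under 0.7 times the count with it off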). The following applies: A549 miR-34 inducible, Hoechst nuclei count, 48 h.
Assay [8] is described as follows: survival rescue of mitochondrial mutant cells in low glucose, primary screen, MELAS cybrids, Rieske KO mouse fibroblasts, CellTiter-Glo (AID 1508586;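 active means mean z-score across replicates of 1.96 or higher in either the MELAS or the Rieske mutant cell line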;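 further: z relative to plate mean and SD of compound and empty wells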).
Assay [9] can be described thus: LFS_MB_P medulloblastoma growth inhibition, cell-based, chromothripsis tumors, cisplatin or BGB combos (AID 1671449; in the data active means inhibition above about 80%;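 further: cells exposed for 96 hours; 0% = vehicle DMSO and 100% = killing by high DMSO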). The settings on record: LFS_MB_P medulloblastoma cells.
Assay [10] in a line: HDN33 neuroblastoma growth inhibition, cell-based, chromothripsis tumors, cisplatin or BGB combos (AID 1671450; in the data active means inhibition above about 80%;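 further: cells exposed to compound for four days; 0% = vehicle DMSO and 100% = cell killing by high DMSO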). The settings on record: HDN33 neuroblastoma cells, stronger effect = higher value.
Assay [11] can be described thus: ICB984 medulloblastoma cell growth inhibition, synergistic combos for chromothripsis tumors, cisplatin or BGB combos (AID 1671451; call rule not given here;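 further: cells exposed for 96 hours before readout; 0% = vehicle DMSO and 100% = killing by high DMSO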). The following applies: ICB984 medulloblastoma cells, drug combinations, stronger effect = higher value.
The nature of assay [12]: HTB85 osteosarcoma cell growth inhibition, synergistic combos for chromothripsis tumors, BGB or cisplatin IC20 combos (AID 1671453; in the data active means inhibition above about 80%;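 further: cells exposed for 96 hours before readout; 0% = vehicle DMSO and 100% = high DMSO killing control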). The following applies: HTB85 osteosarcoma cells, drug combinations, stronger effect = higher value.
Assay [13] in a line: MDA-MB-436 breast carcinoma cell growth inhibition, synergistic combos for chromothripsis tumors, BGB or cisplatin combos (AID 1671458; call rule not given here;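 further: cells exposed for 96 hours; 0% = vehicle DMSO and 100% = killing by high DMSO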). The settings on record: MDA-MB-436 breast carcinoma growth inhibition, drug combinations, stronger effect = higher value.
The nature of assay [14]: growth inhibition of BT084 medulloblastoma cells, cell-based, ICGC_MB145, cisplatin and BGB IC40 combos (AID 1671461; in the data active means inhibition above about 80%;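 further: cells exposed to drugs for 96 hours; 0% = vehicle DMSO and 100% = high DMSO full killing control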). The following applies: drug combinations, stronger effect = higher value.
Assay [15] is described as follows: growth inhibition of RCMB18 medulloblastoma cells, cell-based, cisplatin and BGB IC40 combos (AID 1671462; in the data active means inhibition above about 80%;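 further: cells exposed to compound for four days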). The settings on record: stronger effect = higher value.
Assay [16] can be described thus: growth inhibition of DIPG glioma cells, dose response, cell-based, SU-DIPG-XIII, MIPE5.0, CellTiter-Glo, qHTS (AID 1347064; cut-off not given, nearly all actives have AC50 up to about 23 µM;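 on AC50: cells exposed to compound for 48 hours before the viability read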). The settings on record: SU-DIPG-XIII viability, CellTiter-Glo ATP luminescence.
Assay [17] in a line: viability loss in pontine glioma line – cell-based, SU-DIPG-XXV, MIPE5.0, CellTiter-Glo, qHTS, dose response (AID 1347065).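 Further: cells exposed to compound for 48 hours before ATP readout.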 The settings on record: CellTiter-Glo ATP luminescence.
The nature of assay [18]: SU-DIPG-VI glioma cell viability, MIPE4.0 library, CellTiter-Glo luminescence, qHTS (AID 1347066; cut-off not given, nearly all actives have AC50 up to about 30 µM;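 further: cells exposed to compound for 48 hours before readout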). The following applies: CellTiter-Glo ATP luminescence.
The mark [19] stands for this setting: stronger effect = lower value, cell number ratio, induced over uninduced.
Setting [20] is: measured here: relative caspase fold change +Dox/-Dox.
Where [21] appears, read: measured here: total cells with miR-34 induction, stronger effect = lower value.
The mark [22] stands for this setting: measured here: total cells without miR-34 induction.
Setting [23] is: MELAS cybrid survival, CellTiter-Glo 48 h, stronger effect = higher value.
[24] abbreviates: Rieske KO mouse fibroblast survival, CellTiter-Glo 72 h.

In general, AC50 refers to the concentration giving half of the maximal activity seen. Broadly, the inhibition is the change of the read-out against control, counted positive when it falls. Consider `CN1CCc2c(c3ccccc3n2Cc2ccc(C(=O)NO)cc2)C1`, for which the AC50 was 23.5 µM (active) in [1], 23.5 µM (active) in assay [3], 20.9 µM (active) in [4] and 20.9 µM (active) in [5]. The result in [2] and in assay [6] was inactive. Moreover, the fold change in assay [7] (setting [19]) was 0.909 (inactive) and 0.928 (inactive); in [7] (setting [20]) it was 0.692 and 0.727. Besides, the cell count in [7] (setting [21]) was 8690 and 9370; in [7] (setting [22]) it was 9560 and 10100. Besides, the z-score in [8] (setting [23]) is -0.421 (inactive) and -0.386 (inactive); in [8] (setting [24]) it was 1.15 and -0.701. In addition, the inhibition in assay [9] (at 0.5 µM, stronger effect = higher value) is -24.1% (inactive) and -14.7% (inactive); in assay [9] (measured here: combination with BGB IC20, at 0.005 µM), -28.6% and -21.3%; in assay [9] (measured here: combination with BGB IC40, at 0.005 µM) it was -40.9% and -27%; in assay [9] (measured here: combination with BGB IC40, at 0.05 µM) it was -19.2% and -45.3%; in assay [9] (measured here: combination with cisplatin, at 0.5 µM, stronger effect = higher value) it was -23.9% and 9.39%; in assay [9] (measured here: combination with cisplatin, at 5 µM, stronger effect = higher value) it was -11.8% and 7.46%. In addition, the inhibition in [10] (BGB combo, at 5 µM) was 2.45% and 27.4%; in assay [10] (at 0.5 µM), 4.53% (inactive) and -0.32% (inactive); in assay [10] (cisplatin combo, at 5 µM) it was 19.6% and 28.9%; in assay [10] (measured here: with BGB IC20 combination, at 0.5 µM), -5.55% and 4.06%; in [10] (measured here: with cisplatin IC20 combination, at 0.5 µM), 15% and 5.2%; in assay [10] (single agent, at 5 µM), 25.9% and 54.8%. In addition, the inhibition in assay [11] (BGB IC20 combo, at 0.005 µM) is 22.3% and -11.7%; in assay [11] (BGB IC40 combo, at 0.005 µM), -10.2% and -27.7%; in assay [11] (BGB IC40 combo, at 0.05 µM), -9.66% and -9.28%; in [11] (at 0.5 µM), -11.2% (inactive) and -22.9% (inactive); in assay [11] (cisplatin combo, at 0.05 µM) it was -15.3% and -13.2%; in assay [11] (cisplatin combo, at 0.5 µM) it was -16.4% and -10.9%. For the same compound, the inhibition in [11] (cisplatin combo, at 5 µM) is -14% and -10.1%; in assay [11] (measured here: 5 uM single agent, at 5 µM), -11.5% and -12.4%; in [12] (at 0.5 µM), 0.33% (inactive) and -0.18% (inactive); in assay [12] (measured here: with BGB IC20, at 0.5 µM), 0.483% and -9.65%; in assay [12] (measured here: with BGB IC20, at 5 µM), 26.3% and 10.4%; in [12] (measured here: with cisplatin IC20, at 0.5 µM), -3.56% and 12.2%. Also, the inhibition in [12] (measured here: with cisplatin IC20, at 5 µM) is 24.2% and 27.5%; in [12] (single agent, at 5 µM) it was 18.4% and 13.9%; in [13] (at 0.5 µM), -13.8% (inactive) and -2.54% (inactive); in [13] (measured here: BGB combination, at 0.5 µM), -10.6% and -7.29%; in [13] (measured here: BGB combination, at 5 µM) it was -5.66% and 0.993%; in [13] (measured here: cisplatin combination, at 0.5 µM), -25.1% and 2.46%. Besides, the inhibition in [13] (measured here: cisplatin combination, at 5 µM) is -15.3% and 18.8%; in assay [14] (at 0.5 µM), 2.15% (inactive) and 0.779% (inactive); in assay [14] (cisplatin combination, at 0.5 µM), 8.01% and -20.4%; in assay [14] (cisplatin combination, at 5 µM), -145% and 19.9%; in [14] (measured here: BGB IC40 combination 0.05 uM, at 0.05 µM) it was -20.5% and 21.4%; in [14] (single agent, at 5 µM), 2.48% and 3.3%. Further, the inhibition in [15] (at 0.5 µM) is -9.94% (inactive) and 3.3% (inactive); in [15] (cisplatin combo, at 5 µM), 1.27% and 18.1%; in assay [15] (measured here: BGB IC40 combination, at 0.05 µM), -31.8% and 8.24%; in [15] (measured here: combination with cisplatin, at 0.5 µM) it was -21.5% and 43%; in assay [15] (single agent, at 5 µM) it was 12.1% and 14.4%.

For the compound `Nc1nc(NCCNc2ncc(-n3ccnc3)c(-c3ccc(Cl)cc3Cl)n2)ccc1[N+](=O)[O-]`, the half-maximal activity concentration (AC50) is 11.8 µM (active) in assay [1]; 5.26 µM (active) in [4]; 13.2 µM (active) in assay [16]; 8.33 µM (active) in assay [17]; 11.8 µM (active) in assay [5]. Further, the compound was classed as inactive in [2] and in [6].

Take `CCN(C(=O)c1c(O)c2c(Cl)cccc2n(C)c1=O)c1ccccc1`: the figures for the AC50 in [1] and in assay [3] were 8.33 µM (active) and 14.8 µM (active), respectively. For the same compound, the result in assay [2], in [16] and in assay [18] was inactive. In addition, the fold change in [7] (setting [19]) is 0.884 (inactive); in assay [7] (setting [20]) it was 0.907. For the same compound, the cell count is 8690 in assay [7] (setting [21]) and 9820 in [7] (setting [22]). The z-score is -0.321 (inactive) in assay [8] (setting [23]) and 0.483 in assay [8] (setting [24]).

Take `CCOC(=O)[C@@H](N)Cc1ccc(-c2cc(O[C@H](c3ccc(Cl)cc3-n3ccc(C)n3)C(F)(F)F)nc(N)n2)cc1`: the AC50 was 11.8 µM (active) in assay [1]; 26.4 µM (active) in assay [4]; 20.9 µM (active) in [16]; 13.2 µM (active) in assay [17]; 16.6 µM (active) in [18]; 13.2 µM (active) in assay [5]. Also, in assay [2], the call was inactive.

One may read the IC50 as the concentration that inhibits the measured activity by half. On to `Cc1cccc(-c2[nH]c(C(C)(C)C)nc2-c2ccc3c(c2)OCO3)n1`, for which the half-maximal activity concentration (AC50) in assay [1] is 3.72 µM (active); in assay [2], 0.526 µM (active); in [4] it was 6.62 µM (active); in assay [16] it was 2.63 µM (active); in assay [17] it was 2.95 µM (active); in [5], 1.18 µM (active). In addition, the half-inhibitory concentration (IC50) in [6] is 3.72 µM (active). For the same compound, the fold change in assay [7] (setting [19]) was 0.974 (inactive); in [7] (setting [20]) it was 0.464. Further, the figures for the cell count in assay [7] (setting [21]) and in assay [7] (setting [22]) were 3490 and 3590, respectively. The z-score in assay [8] (setting [23]) is -0.251 (inactive); in [8] (setting [24]) it was -1.59.
